Source: PubChem BioAssay (several laboratories)
In the library only some 27% were active in any assay of this set; here they are far more common.
sEH act = soluble epoxide hydrolase activators, primary screen, biochemical, human sEH; purified human sEH enzymatic activity, activator screen; AID 717, 2007; activation, % at 2 µM; Bifunctional epoxide hydrolase 2 (Homo sapiens), P34913; actives 0.04% (n = 91,000); in the data active = activation above about 37%
CYP2C9 inh = blockers of cytochrome P450 2C9 activity – biochemical, luminescence, ADME assay, primary screen; CYP2C9 Supersomes, luciferin-H conversion; inhibition, % at 5 µM; actives 20% (n = 96,000);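 active = blocking of liver enzyme CYP2C9 beyond about 50% at 5 µM, limit read from the data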
sEH inhibitor = soluble epoxide hydrolase inhibitors, primary screen, biochemical, human sEH | recombinant human sEH enzymatic activity assay | actives 0.34% (n = 91,000) | Bifunctional epoxide hydrolase 2 (Homo sapiens), P34913 | inhibition, % at 2 µM; in the data active = inhibition above about 80%
CYP2C19 activ = human CYP2C19 activators, primary screen, biochemical, luminescence | Cytochrome P450 2C19 (Homo sapiens), P33261 | recombinant CYP2C19, luciferin-H EGE luminescence; hits give high values; 0 = fully inhibited enzyme, 1 = untreated enzyme | activation factor at 5 µM | 96,000 tested, under 10 active | AID 1025, 2008;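 active = activation factor of at least 2 at 5 µM in the primary screen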
Target sequence (P33261 whole entry, looked up): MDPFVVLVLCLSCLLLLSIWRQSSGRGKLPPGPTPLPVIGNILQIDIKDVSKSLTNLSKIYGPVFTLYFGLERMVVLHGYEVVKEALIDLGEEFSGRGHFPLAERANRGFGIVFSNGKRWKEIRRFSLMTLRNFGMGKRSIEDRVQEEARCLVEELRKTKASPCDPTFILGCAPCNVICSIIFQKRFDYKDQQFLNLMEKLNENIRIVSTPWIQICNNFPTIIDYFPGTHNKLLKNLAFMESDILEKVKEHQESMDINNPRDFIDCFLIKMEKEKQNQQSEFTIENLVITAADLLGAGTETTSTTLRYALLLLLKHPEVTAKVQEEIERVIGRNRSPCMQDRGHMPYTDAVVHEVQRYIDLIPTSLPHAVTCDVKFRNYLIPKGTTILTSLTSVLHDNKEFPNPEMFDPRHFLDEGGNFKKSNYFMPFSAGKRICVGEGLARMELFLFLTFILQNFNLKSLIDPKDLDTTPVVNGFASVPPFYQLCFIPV
CYP2C19 inh = blockers of cytochrome P450 2C19 activity – biochemical, luminescence, ADME assay, primary screen; P33261; CYP2C19 Supersomes, luciferin-H EGE luminescence, 30 min; inhibition, % at 5 µM; actives 21% (n = 96,000); AID 778, 2007;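 active = CYP2C19 inhibition above a set limit at 5 µM in the primary screen, cut at about 50% in these data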
CYP2C9 act = human CYP2C9 activators, primary screen, biochemical, luminescence. Cytochrome P450 2C9 (Homo sapiens), P11712. recombinant CYP2C9, luciferin-H conversion; hits give high values; factor 1 = untreated enzyme, 0 = blocked. activation factor at 5 µM. actives 1.4% (n = 96,000);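 active = activation factor of 2 or more for CYP2C9 at a 5 µM dose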
Hits are given with their value.

Screening Cc1nc(-c2cccc(S(=O)(=O)N3CCOCC3)c2)cs1 returned sEH act inactive, CYP2C9 inh 66.5, sEH inhibitor inactive, CYP2C19 activ inactive, CYP2C19 inh 75.5 and CYP2C9 act inactive.
`COc1ccc(N=C2SC(C(N)=O)CC(=O)N2CCc2ccc(OC)c(OC)c2)cc1` (stereo not drawn) gave sEH act inactive, CYP2C9 inh inactive, sEH inhibitor inactive, CYP2C19 activ inactive, CYP2C19 inh 64 and CYP2C9 act inactive.
For COC(=O)c1c(NC(=O)c2c(-c3ccccc3Cl)noc2C)sc2c1CCC2 the results were sEH act inactive, CYP2C9 inh 98, sEH inhibitor inactive, CYP2C19 activ inactive, CYP2C19 inh 74 and CYP2C9 act inactive.
Screening CCC(=O)N1CCc2cc(Br)cc(S(=O)(=O)C3(C(=O)OC)CC3)c21 returned sEH act inactive, CYP2C9 inh inactive, sEH inhibitor inactive, CYP2C19 activ inactive, CYP2C19 inh inactive and CYP2C9 act inactive.
`CCSc1ncc(/C=N/Nc2ccccc2)n1C` gave sEH act inactive, CYP2C9 inh 52, sEH inhibitor inactive, CYP2C19 activ inactive, CYP2C19 inh inactive and CYP2C9 act inactive.
For Cc1cc(Cl)c(S(=O)(=O)Nc2ccc3c(c2)OCO3)cc1OCC(=O)NC1CCCCC1 the results were sEH act inactive, CYP2C9 inh 62, sEH inhibitor inactive, CYP2C19 activ inactive, CYP2C19 inh 79 and CYP2C9 act inactive.
Screening O=C(CSc1cn(Cc2ccccc2)c2ccccc12)N1CCOCC1 returned sEH act inactive, CYP2C9 inh inactive, sEH inhibitor inactive, CYP2C19 activ inactive, CYP2C19 inh 88 and CYP2C9 act inactive.
Cc1ccc(C)c(N2CCN(C(=O)CCn3c(=S)[nH]c4cc5c(cc4c3=O)OCO5)CC2)c1 was read as sEH act inactive, CYP2C9 inh 78.7, sEH inhibitor inactive, CYP2C19 activ inactive, CYP2C19 inh inactive and CYP2C9 act inactive.
For CCOC(=O)C1=C(c2ccccc2)NC(SCC(=O)Nc2ccc(C)cc2)=C(C#N)C1c1ccco1 (stereo not drawn) the results were sEH act inactive, CYP2C9 inh 65, sEH inhibitor inactive, CYP2C19 activ inactive, CYP2C19 inh inactive and CYP2C9 act inactive.
Screening CCOC(=O)c1[nH]c2ccc(OC)cc2c1N=CN(C)C returned sEH act inactive, CYP2C9 inh inactive, sEH inhibitor inactive, CYP2C19 activ inactive, CYP2C19 inh inactive and CYP2C9 act inactive.
For CC1Cc2ccccc2N1C(=O)CSc1nnc(CSc2ncccn2)n1C (stereo not drawn) the results were CYP2C9 inh inactive, CYP2C19 activ inactive, CYP2C19 inh inactive and CYP2C9 act inactive.
`COc1cccc(C2/C(=C(\O)c3ccc4c(c3)OCCO4)C(=O)C(=O)N2CCCN(C)C)c1OC` (stereo not drawn) gave sEH act inactive and sEH inhibitor inactive.
For O=C(Nc1nccs1)c1sc2cc(Cl)ccc2c1Cl the results were sEH act inactive, CYP2C9 inh inactive, sEH inhibitor inactive, CYP2C19 activ inactive, CYP2C19 inh 57 and CYP2C9 act inactive.
`CC(C)CC(C(=O)NC(=O)NCc1ccccc1)N1C(=O)c2ccccc2C1=O` (stereo not drawn) gave sEH act inactive, CYP2C9 inh inactive, sEH inhibitor inactive, CYP2C19 activ inactive, CYP2C19 inh inactive and CYP2C9 act inactive.
For COC(=O)C(C)Oc1ccc(-c2nccc(-c3cccs3)n2)cc1 (stereo not drawn) the results were sEH act inactive, CYP2C9 inh 65, sEH inhibitor inactive, CYP2C19 activ inactive, CYP2C19 inh inactive and CYP2C9 act inactive.
COC(=O)c1ccc(-c2nc3cc(Cl)c(N)cc3s2)cc1 was read as sEH act inactive, CYP2C9 inh inactive, sEH inhibitor inactive, CYP2C19 activ inactive, CYP2C19 inh 60 and CYP2C9 act inactive.
For COc1ccccc1OCCOCCn1cnc2ccccc2c1=O the results were sEH act inactive, CYP2C9 inh inactive, sEH inhibitor inactive, CYP2C19 activ inactive, CYP2C19 inh 67 and CYP2C9 act inactive.
For O=C(CCNS(=O)(=O)c1cccc2nsnc12)NC1CCCc2ccccc21 (stereo not drawn) the results were CYP2C9 inh inactive, CYP2C19 activ inactive, CYP2C19 inh inactive and CYP2C9 act inactive.
Screening Cc1ccc(C(=O)C(NC(=O)c2ccco2)Nc2sc3c(c2C(N)=O)CCCC3)cc1 (stereo not drawn) returned sEH act inactive and sEH inhibitor inactive.
`COc1ccc(-c2noc(-c3ccc(Br)o3)n2)cc1OC` gave sEH act inactive, CYP2C9 inh inactive, sEH inhibitor inactive, CYP2C19 activ inactive, CYP2C19 inh inactive and CYP2C9 act inactive.
CCOc1ccccc1N(CC(=O)Nc1ccccc1C(=O)O)S(C)(=O)=O was read as sEH act inactive, CYP2C9 inh 97, sEH inhibitor inactive, CYP2C19 activ inactive, CYP2C19 inh inactive and CYP2C9 act inactive.
c1ccc(CN2CCN(c3nc(NCc4ccco4)c4ccccc4n3)CC2)cc1 was read as sEH act inactive, CYP2C9 inh 66, sEH inhibitor inactive, CYP2C19 activ inactive, CYP2C19 inh 51 and CYP2C9 act inactive.
`O=C(O)CNS(=O)(=O)c1cccc2nsnc12` gave sEH act inactive, CYP2C9 inh inactive, sEH inhibitor inactive, CYP2C19 activ inactive, CYP2C19 inh inactive and CYP2C9 act inactive.
For Cc1cc2c(ncn2C(C)C)c(N)c1C the results were CYP2C9 inh inactive, CYP2C19 activ inactive, CYP2C19 inh inactive and CYP2C9 act inactive.
For CCOC(=O)c1cc(C(C)(C)C)oc1CNC(=O)c1c(C)oc2c1CCCC2 the results were sEH act inactive and sEH inhibitor inactive.
`Nc1cc(N)c(OCC(F)(F)F)cc1OCC(F)(F)F` gave sEH act inactive, CYP2C9 inh 54.9, sEH inhibitor inactive, CYP2C19 activ inactive, CYP2C19 inh 74.5 and CYP2C9 act inactive.
`COc1ccc(N(C(=O)c2cccc(OC)c2OC)C2C=CS(=O)(=O)C2)c(OC)c1` (stereo not drawn) gave sEH act inactive, CYP2C9 inh inactive, sEH inhibitor inactive, CYP2C19 activ inactive, CYP2C19 inh inactive and CYP2C9 act inactive.
Screening Cc1cccc(N2CCN(CC(=O)Nc3nccs3)CC2)c1C returned sEH act inactive, CYP2C9 inh 62, sEH inhibitor inactive, CYP2C19 activ inactive, CYP2C19 inh 82 and CYP2C9 act inactive.
Screening O=C(Oc1cccnc1)c1cc(S(=O)(=O)N2CCOCC2)ccc1Cl returned sEH act inactive, CYP2C9 inh inactive, sEH inhibitor inactive, CYP2C19 activ inactive, CYP2C19 inh inactive and CYP2C9 act inactive.
